Rows were chosen to be rich in hits. Some 2.9% of all compounds tested hit in one or more screens of this group.
Pol kappa inh: DNA polymerase kappa (human) inhibition; 400,000 tested, 0.53% active; Q9UBT6; Potency, µM (titrated, usually from 107 µM), hits mostly inhibitors; purified Pol kappa, fluorescent DNA synthesis assay, 10 min
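10 nM Pol kappa was preincubated with compounds for 15 min at room temperature. Reaction started with 50 nM (final) substrate. Fluorescence read kinetically at 0 and 10 min.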
PI5P4K alpha inh: blocks human PI5P4K alpha kinase activity; P48426; PI5P4Kalpha enzyme, ADP-Glo luminescence, 60 min; stronger effect = lower value; max response, %; 330,000 tested, 1.2% active; active means max response of -50% or lower; inconclusive means between -30% and -50%; inactive means -30% or higher; further: value at the top dose of about 77 µM
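ADP-Glo luminescence end-point read after a 60 min room-temperature kinase reaction of PI5P4Kalpha plus substrate, initiated with ATP at 5 microM final. Buffer: 0.038 M HEPES pH 7.4, EGTA, 0.1% CHAPS, 5% DMSO.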
Pol iota inh: inhibitors of human DNA polymerase iota; Potency, µM (highest dose often 115 µM), most hits filed as inhibitors; Pol iota fluorescent replication assay, 10 min; 390,000 tested, 1% active
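Fluorescent replication assay read twice, at 0 min and 10 min after adding 50 nM (final) substrate. Enzyme (10 nM) and compounds were first incubated 15 min at room temperature; enzyme-free buffer wells were negative controls.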
Pol beta inh: DNA polymerase beta (human) inhibition; Pol beta primer extension/strand displacement, fluorescence kinetic; Potency, µM (doses to about 114 µM), most hits filed as inhibitors; AID 485314; 340,000 tested, 1.3% active; P06746
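Pol beta (10 nM) and compounds were preincubated 15 min at room temperature, then 50 nM substrate (final) started primer extension/strand displacement. Reads were taken at 0 and 10 min; concentration-response data were fitted to a four-parameter Hill equation.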
12-LOX inh: blocks human arachidonate 12S-lipoxygenase | AID 1671190 | 580,000 tested, 1.1% active | purified 12hLO, xylenol orange hydroperoxide absorbance | P18054 | Potency, µM (doses to about 108 µM), most hits filed as inhibitors
Target sequence (P18054 whole entry, looked up): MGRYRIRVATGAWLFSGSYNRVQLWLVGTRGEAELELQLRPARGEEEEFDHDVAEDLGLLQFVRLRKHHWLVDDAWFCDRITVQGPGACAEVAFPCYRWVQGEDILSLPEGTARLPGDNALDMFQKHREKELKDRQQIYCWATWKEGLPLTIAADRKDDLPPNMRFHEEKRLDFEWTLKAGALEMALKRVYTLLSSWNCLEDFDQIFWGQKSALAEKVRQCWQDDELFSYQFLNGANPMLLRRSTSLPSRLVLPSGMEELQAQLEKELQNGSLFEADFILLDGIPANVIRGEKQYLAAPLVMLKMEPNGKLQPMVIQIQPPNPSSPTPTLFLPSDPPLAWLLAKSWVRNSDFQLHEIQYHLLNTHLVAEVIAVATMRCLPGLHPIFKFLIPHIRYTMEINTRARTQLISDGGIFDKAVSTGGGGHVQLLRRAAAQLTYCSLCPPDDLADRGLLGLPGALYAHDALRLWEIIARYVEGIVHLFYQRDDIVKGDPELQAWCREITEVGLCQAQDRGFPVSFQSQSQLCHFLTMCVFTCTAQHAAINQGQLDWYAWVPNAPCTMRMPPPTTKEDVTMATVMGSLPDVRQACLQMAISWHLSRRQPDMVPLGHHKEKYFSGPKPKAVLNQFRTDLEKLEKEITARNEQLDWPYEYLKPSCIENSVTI
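Purified human 12hLO at 150 nM in 25 mM Hepes, 0.01% Triton X-100, pH 7.0, preincubated 15 min at room temperature with compound. Reaction started with 40 uM arachidonic acid, 30 min at room temperature. Hydroperoxide measured by Fe-xylenol orange, 573/405 nm absorbance ratio.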
Pol eta inh: DNA polymerase eta (human) inhibition; Potency, µM (titrated, usually from 114 µM), hits mostly inhibitors; recombinant Pol eta, fluorescent DNA replication assay; Q9Y253; 390,000 tested, 1.2% active
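Pol eta (10 nM) was preincubated with compounds for 15 min at room temperature, after which fluorescent replication substrate (50 nM final) was added to start the reaction. Fluorescence was read kinetically at 0 and 10 min.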
A number is an active result; ! = a repeat was not active; [ ] = another dose, or the depositor's remark. Unless noted, the call rests on the fitted dose curve; in most records, active means well fitted inhibition curve with a large enough effect; inconclusive means small, poorly fitted or top-dose-only effect, or another doubt; inactive means no such curve, though single readings can be large or run the other way.

Results for CCOC(=O)c1cc2c(=O)n3ccccc3nc2n(Cc2ccco2)c1=NC(=O)c1ccc(C)c(C)c1 ?
Pol kappa inh: inactive; Pol iota inh: inconclusive; Pol beta inh: inactive; 12-LOX inh: inactive; Pol eta inh: inactive

Results for Clc1cccc(-c2nc3ccccn3c2Nc2ccc3c(c2)OCCO3)c1 ?
Pol kappa inh: inactive; Pol iota inh: inactive; Pol beta inh: inactive; 12-LOX inh: 6.3µM; Pol eta inh: inactive

Results for CCOC(=O)c1c(C)c(C(=O)NCc2ccco2)c(C)n1Cc1ccccc1 ?
Pol kappa inh: inactive; Pol iota inh: inconclusive; Pol beta inh: 40µM; 12-LOX inh: inconclusive; Pol eta inh: inconclusive

What do the screens show for `COc1ccc(Nc2nc(N3CCCC3)c3ccccc3n2)cc1`?
Pol kappa inh: inactive; PI5P4K alpha inh: inactive; Pol iota inh: inconclusive; Pol beta inh: 35µM; 12-LOX inh: inconclusive; Pol eta inh: inactive

What do the screens show for `CCSc1ncc(Cl)c(C(=O)Nc2ccc(S(=O)(=O)N3CCCCC3C)cc2)n1` (centres undefined)?
12-LOX inh: inactive

Results for O=Cc1ccc(OCC2CC2)c2ccccc12 ?
12-LOX inh: inactive

How did Cn1ccc2cc3c(cc21)CCN3C(=O)Nc1cccnc1 do in these assays?
Pol kappa inh: inactive; PI5P4K alpha inh: inactive; Pol iota inh: inconclusive; Pol beta inh: inactive; 12-LOX inh: 9.7µM!; Pol eta inh: inconclusive

Results for CCOc1ccc(C(=O)NCc2ccco2)cc1 ?
Pol kappa inh: inconclusive; Pol iota inh: inconclusive; Pol beta inh: 22µM; 12-LOX inh: inactive; Pol eta inh: inconclusive

How did COC(=O)c1ccccc1-c1ccc(/C=N/NC(=O)c2cc3ccccc3o2)o1 do in these assays?
Pol kappa inh: inactive; PI5P4K alpha inh: inactive; Pol iota inh: inactive; Pol beta inh: inconclusive; 12-LOX inh: inactive; Pol eta inh: inactive

What do the screens show for `NC(N)=NCc1ccc(CN2CCCC2)cc1`?
12-LOX inh: 45µM

Results for CN(C)c1ccc(/C=C/c2ccncc2)cc1 ?
Pol kappa inh: inactive; PI5P4K alpha inh: inactive; Pol iota inh: inactive; Pol beta inh: inactive; 12-LOX inh: inactive; Pol eta inh: inactive

Results for COc1cccc(N2CC34C=CC(O3)C(C(=O)O)C4C2=O)c1 (centres undefined) ?
Pol kappa inh: inconclusive; PI5P4K alpha inh: inconclusive; Pol iota inh: inconclusive; Pol beta inh: inconclusive; 12-LOX inh: inconclusive; Pol eta inh: 14µM

How did N#CC(=Cc1ccc(O)cc1)C(N)=C(C#N)C#N do in these assays?
Pol kappa inh: inactive; PI5P4K alpha inh: -69; Pol iota inh: inactive; 12-LOX inh: inactive; Pol eta inh: inactive

What do the screens show for `Cc1ccccc1NC(=O)c1nc2ccccc2nc1N1CCN(C)CC1`?
12-LOX inh: inactive

Results for Cc1ccc(C(=O)O)cc1NC(=S)NC(=O)c1ccc([N+](=O)[O-])cc1Cl ?
Pol kappa inh: inactive; PI5P4K alpha inh: inactive; Pol iota inh: inactive; Pol beta inh: inactive; 12-LOX inh: inconclusive; Pol eta inh: inactive

How did O=C(CCc1ccsc1)N(Cc1ccncc1)C1CC1 do in these assays?
12-LOX inh: inactive

How did Cc1nnc(SCC2=C(C(=O)O)N3C(=O)C(NC(=O)Cc4ccccc4)C3SC2)s1 (centres undefined) do in these assays?
Pol kappa inh: inconclusive; PI5P4K alpha inh: inactive; Pol iota inh: inconclusive; 12-LOX inh: inconclusive; Pol eta inh: 22µM

How did O=c1c(OC2OC(CO)C(O)C(O)C2OC2OC(CO)C(O)C(O)C2OC2OC(CO)C(O)C(O)C2O)c(-c2ccc(O)c(O)c2)oc2cc(O)cc(O)c12 (centres undefined) do in these assays?
Pol kappa inh: 56µM; PI5P4K alpha inh: inactive; Pol iota inh: 50µM; Pol beta inh: inconclusive; 12-LOX inh: inactive; Pol eta inh: inconclusive

Results for CC(C)c1nc(OCC(=O)NCCc2ccccc2)c(C#N)c2c1CCCC2 ?
12-LOX inh: inactive

How did O=C(O)C1(c2ccc(F)cc2)CCCCC1 do in these assays?
12-LOX inh: inactive

How did CC(=O)OCCCNc1cc(SCc2ccco2)c2nonc2c1[N+](=O)[O-] do in these assays?
Pol kappa inh: 13µM; PI5P4K alpha inh: -51; Pol iota inh: 3.2µM; Pol beta inh: 14µM; 12-LOX inh: inconclusive; Pol eta inh: 22µM

What do the screens show for `Oc1ccc(-c2nc3ccccn3c2Nc2ccc3c(c2)OCCO3)cc1`?
Pol kappa inh: inactive; Pol iota inh: inactive; Pol beta inh: inactive; 12-LOX inh: inactive; Pol eta inh: inactive

What do the screens show for `Cc1cc(/C=c2/sc3nc4ccccc4n3c2=O)c(C)n1-c1ccccn1`?
Pol kappa inh: inactive; Pol iota inh: inactive; Pol beta inh: inactive; 12-LOX inh: inactive; Pol eta inh: inactive

What do the screens show for `COc1cccc2[nH]c3ccccc3c(=O)c12`?
Pol kappa inh: inactive; PI5P4K alpha inh: inactive; Pol iota inh: inactive; Pol beta inh: inactive; Pol eta inh: inconclusive

How did N#CCCn1cc(C(=O)CN2C(=O)C(=O)N(C3CCCC3)C2=O)c2ccccc21 do in these assays?
Pol kappa inh: inactive; PI5P4K alpha inh: inactive; Pol iota inh: inactive; 12-LOX inh: inconclusive; Pol eta inh: inactive

Results for CN(Cc1ccccc1C(F)(F)F)C(=O)Cc1cccc(Cl)c1 ?
12-LOX inh: inactive

Results for CC(=O)C(Sc1nn(C)c(=S)s1)C(=O)Nc1ccccc1 (centres undefined) ?
Pol kappa inh: inactive; PI5P4K alpha inh: -83; Pol iota inh: inactive; Pol beta inh: inactive; 12-LOX inh: inactive; Pol eta inh: inactive

How did O=S(=O)(C/C(=C/CO)S(=O)(=O)c1ccccc1)c1ccccc1 do in these assays?
Pol kappa inh: inactive; Pol iota inh: 22µM; Pol beta inh: inactive; 12-LOX inh: inactive; Pol eta inh: inactive

Results for CC12CCC(C(N)=O)(c3nc4ccccc4nc31)C2(C)C (centres undefined) ?
Pol kappa inh: inactive; PI5P4K alpha inh: inactive; Pol iota inh: inactive; Pol beta inh: 89µM; 12-LOX inh: inconclusive; Pol eta inh: inactive

Results for COc1ccc(-c2cc(N3CCCN(C(=O)c4ccc(C(C)(C)C)cc4)CC3)n[nH]2)cc1 ?
12-LOX inh: inactive

What do the screens show for `COc1cc([C@@H]2Oc3cc(C4Oc5cc(O)cc(O)c5C(=O)[C@H]4O)ccc3O[C@H]2CO)ccc1O` (some centres undefined)?
Pol kappa inh: inactive; PI5P4K alpha inh: -52; Pol iota inh: inconclusive; Pol eta inh: inconclusive

How did COc1cc2c(cc1OC)C(CNC(=O)c1cccs1)N(C(=O)Nc1ccccc1)CC2 (centres undefined) do in these assays?
12-LOX inh: inactive

What do the screens show for `COc1ccc(NC(=O)C(c2ccncc2)n2c(=O)c(-c3ccco3)nc3ccccc32)cc1` (centres undefined)?
PI5P4K alpha inh: inactive; 12-LOX inh: inactive

Screening data (PubChem)
